Source: ChEMBL document CHEMBL3988442, “University of Dundee, Small-Polar-MMV Screening Library” (2021)

molecular target: AMP-activated protein kinase, AMPK (Homo sapiens) (UniProt P54646+O43741+P54619+Q9UGJ0+Q9Y478+Q13131+Q9UGI9); test: AMP-dependent Kinase enzyme assay. An in vitro enzyme assay that detects ADP turnover that is directly proportional to AMPK activity. This uses naive AMPK that is activated during the assay with MK-8722; assay type: functional; parameters: scale not given: direction of the effect not stated beside the values; conditions: 30 µM

Compound | Percent Effect [%]
COc1ccc(CCCC(=O)N2CCCC(n3cncn3)C2)cc1 (stereo not drawn) | 4.51
COCCC1(C(=O)O)CCCN(C(=O)c2cnc3c(c2)CCCC3)C1 (stereo not drawn) | 2.02
N#Cc1ccc(NCc2cccnc2N2CCC(C(N)=O)CC2)cn1 | 2.13
COCCN1CCN(C(=O)C(c2cccc(F)c2)N(C)C)CC1 (stereo not drawn) | -5.71
Cc1cc(O)n2nc(C3CCN(C(=O)c4ccccn4)CC3)cc2n1 | 6.67
CCn1cnnc1CNC(=O)N1CCOC(c2ccccc2Cl)C1 (stereo not drawn) | 0.771
CCC(c1ccc(F)cc1F)S(=O)(=O)CCO (stereo not drawn) | -2.09
N#Cc1ccc(CN(CC(N)=O)Cc2cccc(F)c2)cc1 | -6
COc1cccc(F)c1C(C)NC(=O)NCc1cnc(C)s1 (stereo not drawn) | 10.2
CN(Cc1cc(Br)cn1C)C(=O)c1cccnc1 | -0.766
CNC(=O)C1CCN(c2ncnc3c2CCN(C(=O)C2CC2)C3)C1 (stereo not drawn) | 2.51
Cc1cc(CN2CCC(c3cc(Cc4ccccc4)n[nH]3)CC2)[nH]n1 | -6.49
CCc1ccsc1C(=O)NC(C#N)CC (stereo not drawn) | 2.87
CC(C)[C@@H]1CN(C(=O)CN(C)Cc2ccccc2)C[C@H]1C(=O)O | 2.94
COc1ccccc1CCNC(=O)N(C)C(C)CS(C)(=O)=O (stereo not drawn) | -5.38
CCc1ncc2c(n1)CN(c1cc(N3CCN(C)CC3)nc(N)n1)C2 | -137
CC(C(=O)NCC(C)(C)c1ccc2c(c1)OCO2)n1ccnc1 (stereo not drawn) | 0.66
CC(C)(CNC(=O)c1ccco1)CNC(=O)c1ccco1 | -2.53
